{
  "source": "the supplement of paper PMC8728848",
  "binders": {"B1": {"name": "RBMC1 (Vibrio cholerae) (protein)", "chain": "QQSQRVVTADNLMYLRSGFAIDAIGTTVNNLVGGPVQGTNGGVLRAPIALDQLQSVEVTSGLYNWGGYHIVAIKFTMKDGSSVLLGSTHYASNKKVETYTVPQGKRIKQINVWTGGWLVEGFQFVY"}},
  "experiment_in_all_cases": "glycan array binding signal (z-score within array); higher = stronger binding",
  "details_in_all_cases": "glycan notation: IUPAC condensed, linker removed",
  "key": {"[1]": {"biological_target": "Gal3S(b1-4)[Fuc(a1-3)]GlcNAc", "summary_of_the_method": "(§1)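 The binding signal is a Z-score computed within each array and averaged over linkers. Arrays of the same protein sequence at different concentrations or buffers were also averaged together. Data originate from 3228 arrays in the Consortium for Functional Glycomics database, kept only where the protein sequence was available.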"}, "[2]": {"biological_target": "GalNAc(a1-3)GalNAc(b1-3)Gal(a1-4)Gal(b1-4)GlcNAc", "summary_of_the_method": "as §1"}, "[3]": {"biological_target": "Glc(a1-4)Glc", "summary_of_the_method": "as §1"}, "[4]": {"biological_target": "GlcA3S(b1-3)Gal(b1-4)GlcNAc(b1-3)Gal(b1-4)Glc", "summary_of_the_method": "as §1"}, "[5]": {"biological_target": "GlcNAc(a1-4)Gal(b1-3)GlcNAc", "summary_of_the_method": "as §1"}, "[6]": {"biological_target": "GlcNAc(a1-4)Gal(b1-4)GlcNAc(b1-3)Gal(b1-4)Glc", "summary_of_the_method": "as §1"}, "[7]": {"biological_target": "GlcNAc(b1-3)Gal(b1-4)GlcNAc(b1-2)Man(a1-3)[GlcNAc(b1-3)Gal(b1-4)GlcNAc(b1-2)Man(a1-6)]Man(b1-4)GlcNAc(b1-4)[Fuc(a1-6)]GlcNAc", "summary_of_the_method": "as §1"}, "[8]": {"biological_target": "GlcNAc(b1-3)Gal(b1-4)GlcNAc(b1-2)[GlcNAc(b1-3)Gal(b1-4)GlcNAc(b1-6)]Man(a1-6)[GlcNAc(b1-3)Gal(b1-4)GlcNAc(b1-2)Man(a1-3)]Man(b1-4)GlcNAc(b1-4)GlcNAc", "summary_of_the_method": "as §1"}, "[9]": {"biological_target": "GlcNAc(b1-3)Gal(b1-4)GlcNAc(b1-3)Gal(b1-4)GlcNAc(b1-2)Man(a1-3)[GlcNAc(b1-3)Gal(b1-4)GlcNAc(b1-3)Gal(b1-4)GlcNAc(b1-2)Man(a1-6)]Man(b1-4)GlcNAc(b1-4)[Fuc(a1-6)]GlcNAc", "summary_of_the_method": "as §1"}, "[10]": {"biological_target": "GlcNAc(b1-3)[GlcNAc(b1-4)][GlcNAc(b1-6)]GlcNAc", "summary_of_the_method": "as §1"}, "[11]": {"biological_target": "GlcNAc(b1-4)GlcNAc(b1-4)GlcNAc(b1-4)GlcNAc(b1-4)GlcNAc", "summary_of_the_method": "as §1"}, "[12]": {"biological_target": "GlcNAc(b1-6)GalNAc", "summary_of_the_method": "as §1"}, "[13]": {"biological_target": "GlcNAc6S(b1-3)Gal(b1-4)GlcNAc", "summary_of_the_method": "as §1"}, "[14]": {"biological_target": "Man(a1-2)Man(a1-2)Man(a1-3)Man", "summary_of_the_method": "as §1"}, "[15]": {"biological_target": "Man(a1-3)[Man(a1-6)]Man", "summary_of_the_method": "as §1"}, "[16]": {"biological_target": "Man(a1-3)[Man(a1-6)]Man(a1-6)[Man(a1-2)Man(a1-3)]Man(b1-4)GlcNAc(b1-4)GlcNAc", "summary_of_the_method": "as §1"}, "[17]": {"biological_target": "Man(a1-3)[Man(a1-6)]Man(b1-4)GlcNAc(b1-4)GlcNAc", "summary_of_the_method": "as §1"}, "[18]": {"biological_target": "Man(a1-6)Man", "summary_of_the_method": "as §1"}, "[19]": {"biological_target": "Neu5Ac(a2-3)Gal(b1-3)GalNAc", "summary_of_the_method": "as §1"}, "[20]": {"biological_target": "Neu5Ac(a2-3)Gal(b1-4)GlcNAc(b1-2)Man(a1-3)[Neu5Ac(a2-3)Gal(b1-4)GlcNAc(b1-2)Man(a1-6)]Man(b1-4)GlcNAc(b1-4)[Fuc(a1-6)]GlcNAc", "summary_of_the_method": "as §1"}, "[21]": {"biological_target": "Neu5Ac(a2-3)Gal(b1-4)GlcNAc(b1-3)Gal(b1-4)GlcNAc(b1-3)Gal(b1-4)GlcNAc(b1-2)Man(a1-3)[Neu5Ac(a2-3)Gal(b1-4)GlcNAc(b1-3)Gal(b1-4)GlcNAc(b1-3)Gal(b1-4)GlcNAc(b1-2)Man(a1-6)]GalNAc", "summary_of_the_method": "as §1"}, "[22]": {"biological_target": "Neu5Ac(a2-3)Gal(b1-4)GlcNAc(b1-6)GalNAc", "summary_of_the_method": "as §1"}, "[23]": {"biological_target": "Neu5Ac(a2-3)Gal(b1-4)[Fuc(a1-3)]GlcNAc(b1-3)GalNAc", "summary_of_the_method": "as §1"}, "[24]": {"biological_target": "Neu5Ac(a2-3)[GalNAc(b1-4)]Gal(b1-4)Glc", "summary_of_the_method": "as §1"}, "[25]": {"biological_target": "Neu5Ac(a2-6)Gal(b1-3)GlcNAc(b1-3)[Gal(b1-4)GlcNAc(b1-6)]Gal(b1-4)Glc", "summary_of_the_method": "as §1"}, "[26]": {"biological_target": "Neu5Ac(a2-6)Gal(b1-4)GlcNAc(b1-2)Man(a1-3)[Man(a1-6)]Man(b1-4)GlcNAc(b1-4)GlcNAc", "summary_of_the_method": "as §1"}, "[27]": {"biological_target": "Neu5Ac(a2-6)Gal(b1-4)GlcNAc(b1-2)Man(a1-3)[Neu5Ac(a2-6)Gal(b1-4)GlcNAc(b1-2)Man(a1-6)]Man(b1-4)GlcNAc(b1-4)GlcNAc", "summary_of_the_method": "as §1"}, "[28]": {"biological_target": "Neu5Ac(a2-6)Gal(b1-4)GlcNAc(b1-2)Man(a1-3)[Neu5Ac(a2-6)Gal(b1-4)GlcNAc(b1-2)Man(a1-6)]Man(b1-4)GlcNAc(b1-4)[Fuc(a1-6)]GlcNAc", "summary_of_the_method": "as §1"}, "[29]": {"biological_target": "Neu5Ac(a2-6)Gal(b1-4)GlcNAc(b1-2)Man(a1-6)[Gal(b1-4)GlcNAc(b1-2)Man(a1-3)]Man(b1-4)GlcNAc(b1-4)GlcNAc", "summary_of_the_method": "as §1"}, "[30]": {"biological_target": "Neu5Ac(a2-6)Gal(b1-4)GlcNAc(b1-2)Man(a1-6)[Man(a1-3)]Man(b1-4)GlcNAc(b1-4)GlcNAc", "summary_of_the_method": "as §1"}, "[31]": {"biological_target": "Neu5Ac(a2-6)GalNAc", "summary_of_the_method": "as §1"}, "[32]": {"biological_target": "Neu5Gc(a2-3)Gal(b1-3)[Fuc(a1-4)]GlcNAc", "summary_of_the_method": "as §1"}, "[33]": {"biological_target": "Neu5Gc(a2-8)Neu5Ac(a2-3)Gal(b1-4)GlcNAc", "summary_of_the_method": "as §1"}},
  "note": "The entries come from a sample that favours the strongest signals as a whole.",
  "data": [
    {"binder": "B1", "values": [
      {"measurement": "glycan array binding signal (z-score)", "setting": "[1]", "result": -0.188},
      {"measurement": "glycan array binding signal (z-score)", "setting": "[2]", "result": -0.064},
      {"measurement": "glycan array binding signal (z-score)", "setting": "[3]", "result": -0.216},
      {"measurement": "glycan array binding signal (z-score)", "setting": "[4]", "result": -0.217},
      {"measurement": "glycan array binding signal (z-score)", "setting": "[5]", "result": -0.355},
      {"measurement": "glycan array binding signal (z-score)", "setting": "[6]", "result": -0.284},
      {"measurement": "glycan array binding signal (z-score)", "setting": "[7]", "result": 2.83},
      {"measurement": "glycan array binding signal (z-score)", "setting": "[8]", "result": -0.295},
      {"measurement": "glycan array binding signal (z-score)", "setting": "[9]", "result": 2.5},
      {"measurement": "glycan array binding signal (z-score)", "setting": "[10]", "result": -0.158},
      {"measurement": "glycan array binding signal (z-score)", "setting": "[11]", "result": -0.358},
      {"measurement": "glycan array binding signal (z-score)", "setting": "[12]", "result": -0.289},
      {"measurement": "glycan array binding signal (z-score)", "setting": "[13]", "result": -0.267},
      {"measurement": "glycan array binding signal (z-score)", "setting": "[14]", "result": -0.395},
      {"measurement": "glycan array binding signal (z-score)", "setting": "[15]", "result": 0.002},
      {"measurement": "glycan array binding signal (z-score)", "setting": "[16]", "result": 0.166},
      {"measurement": "glycan array binding signal (z-score)", "setting": "[17]", "result": 1.13},
      {"measurement": "glycan array binding signal (z-score)", "setting": "[18]", "result": 1.1},
      {"measurement": "glycan array binding signal (z-score)", "setting": "[19]", "result": -0.226},
      {"measurement": "glycan array binding signal (z-score)", "setting": "[20]", "result": 3.39},
      {"measurement": "glycan array binding signal (z-score)", "setting": "[21]", "result": 0.281},
      {"measurement": "glycan array binding signal (z-score)", "setting": "[22]", "result": -0.114},
      {"measurement": "glycan array binding signal (z-score)", "setting": "[23]", "result": -0.194},
      {"measurement": "glycan array binding signal (z-score)", "setting": "[24]", "result": -0.432},
      {"measurement": "glycan array binding signal (z-score)", "setting": "[25]", "result": -0.461},
      {"measurement": "glycan array binding signal (z-score)", "setting": "[26]", "result": 10.4},
      {"measurement": "glycan array binding signal (z-score)", "setting": "[27]", "result": 4.94},
      {"measurement": "glycan array binding signal (z-score)", "setting": "[28]", "result": 11.9},
      {"measurement": "glycan array binding signal (z-score)", "setting": "[29]", "result": 3.13},
      {"measurement": "glycan array binding signal (z-score)", "setting": "[30]", "result": -0.031},
      {"measurement": "glycan array binding signal (z-score)", "setting": "[31]", "result": -0.35},
      {"measurement": "glycan array binding signal (z-score)", "setting": "[32]", "result": -0.039},
      {"measurement": "glycan array binding signal (z-score)", "setting": "[33]", "result": -0.406}
    ]}
  ]
}
